Structures are written as SMILES. Among all 63,000 compounds or so, about 75 (0.1%) were called active. The full list was thinned out, with actives kept by preference. A number with no mark means an inactive call. Rule as the data show it: active = inhibition above about 21%; inactive = the rest.

This assay addresses Cathepsin B (Homo sapiens) (UniProt P07858). As to the kind of experiment: human cathepsin B inhibitors, primary screen, biochemical, fluorogenic substrate (AID 453).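 Also: 0% = enzyme with no compound and 100% = no enzyme blank.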 The conditions noted are these: purified cathepsin B, fluorescence, hits give high values,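 tested at 10 µM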.
For `OCc1nc(CO)n(Cc2ccccc2)n1`, the inhibition was 5.1%.

Turning to `CC1(C)CC(=O)C(C2=NC(C)(C)Cc3ccccc32)=C(O)C1`, the inhibition is 0.19%.

On to `COCCCN1C(=O)C(=O)/C(=C(/O)c2ccc3c(c2)CC(C)O3)C1c1cccnc1` (stereo unspecified), for which the inhibition was 0.25%.

On to `COc1c(O)cccc1-c1nnn(CCC(=O)OCC(=O)c2ccccc2)n1`, for which the inhibition is 0.08%.

As for `Cc1ccccc1-c1ccc(Nc2ccc(C(=O)N3CCOCC3)cc2)nn1`, the inhibition is 6.18%.

For `CCCSC1=C(C#N)C(c2ccccc2C)C(C(=O)OC)C(=O)N1` (stereo unspecified), the inhibition was -3.07%.

For the compound `Cc1ccsc1CNn1cnnc1SCc1ccccc1F`, the inhibition is 2.13%.

On to `O=C1Nc2ccccc2C12Nc1ccccc1S2` (stereo unspecified), for which the inhibition was -3.59%.

As for `Cc1ccc2c(c1)N(CC(=O)N1CCCc3ccccc31)C(=O)C(C)O2` (stereo unspecified), the inhibition was 3.31%.

Turning to `COC(=O)C1=C(C)OC(N)=C(C#N)C1c1cc(OC)ccc1OC` (stereo unspecified), the inhibition is 4.88%.

Take `CCOC(=O)N1CCN(CC(=O)n2c(C)c(C)c3ccccc32)CC1`: the inhibition was -1.09%.

Regarding `CCCn1c(C(O)c2cc(OC)ccc2OC)nc2ccccc21` (stereo unspecified), the inhibition was 5.72%.

On to `C=CCn1c(C2CC(=O)N(c3ccc(C)cc3)C2)nc2ccccc21` (stereo unspecified), for which the inhibition was -1.25%.

Take `Cn1c(=O)c2c(nc(Br)n2CCSc2nc3ccccc3o2)n(C)c1=O`: the inhibition is -0.32%.

With `Cn1c2c(c(=O)n(C)c1=O)CN(Cc1ccco1)CN2`, the inhibition is 2.04%.

`O=C(O)CCC(=O)NCc1ccc2[nH]c3c(c2c1)CCCC3`: the inhibition is 3.83%.

As to `Cc1ccc(-n2c(Cc3cccs3)nnc2SCC(=O)OC(C)C)cc1`, the inhibition was 11.1%.

In the case of `N#CCCN(CCC#N)c1nnc(-c2ccccc2)s1`, the inhibition is 1.65%.

With `CCOCCOC(=O)C1=C(C)N(C)C(=O)NC1c1ccccc1F` (stereo unspecified), the inhibition is 1.21%.

Take `CCOC(=O)N1CCN(C(=O)C2CCCN(c3ncnc4c3sc3cccc(F)c34)C2)CC1` (stereo unspecified): the inhibition was -3.56%.

With `Cc1cc(=O)oc(C)c1C(=O)NC1CC(C)(C)NC(C)(C)C1`, the inhibition was 5.11%.

Take `CCOC(=O)[C@H]1CCC[C@@H](NS(=O)(=O)c2ccc(NC(C)=O)cc2)C1`: the inhibition is 1.14%.

For `CCn1c(CSc2nncn2-c2ccc(OC)cc2)nc2cc(S(=O)(=O)N(C)C)ccc21`, the inhibition is 5.16%.

Take `Cc1cc(N=CC2=C(O)CCCC2=O)no1`: the inhibition is -1.03%.

For `COc1cc(C2C(C(=O)c3sc(C)nc3C)=C(O)C(=O)N2CCN(C)C)cc(OC)c1OC` (stereo unspecified), the inhibition was 4.44%.

With `COc1ccccc1-c1nnc(SCC(=O)N2CC(C)CC(C)C2)o1` (stereo unspecified), the inhibition was -0.15%.

On to `Nc1nonc1-c1noc(-c2ccc(Br)o2)n1`, for which the inhibition is 25% (active).

As for `C=C(Br)CN1CCN(CC(=C)Br)CC1`, the inhibition was 8.43%.

As to `CN1c2ccccc2-c2nc3ccccc3n2C1c1ccco1` (stereo unspecified), the inhibition is -10.8%.

Consider `CCOC(=O)N1CCC(Nc2c(NCCCN3CCN(c4ccc(OC)cc4)CC3)c(=O)c2=O)CC1`, for which the inhibition is 4.27%.

Take `CCOc1cc(-c2conc2N)cc(OCC)c1OCC`: the inhibition is 0.88%.

In the case of `CC(C)Oc1ccc(C(=O)Nc2cc(=O)n(C)c(=O)n2C)cc1`, the inhibition was -1.53%.

Regarding `CCCN1CCN(C(=O)Cn2ncc3ccccc32)CC1`, the inhibition was 0.47%.

As for `CCOC(=O)N1CCN(S(=O)(=O)c2cc(Br)cc3c2N(C(=O)C2CC2)CC3)CC1`, the inhibition is 2.46%.

`CCOC(=O)c1c(C)nc(-c2ccccc2)nc1NC(=O)C(C)C`: the inhibition was -1.86%.

Turning to `COc1ccc(N2C(=O)C3CCCN3C2c2cccs2)cc1` (stereo unspecified), the inhibition was 2.37%.

`CCOC(=O)C1CCCN(C(=O)C2CCN(c3nnc(-n4cccc4)s3)CC2)C1` (stereo unspecified): the inhibition is 5.94%.

Consider `COc1ccccc1CNC(=O)CCCNS(=O)(=O)c1cccc2nsnc12`, for which the inhibition was 3.57%.

As for `Cc1ccc(C(C(=O)NC2CCCCC2)N(C(=O)c2csnn2)C2CC2)o1` (stereo unspecified), the inhibition was 4.47%.

In the case of `CC(=O)N(CN1C(=O)C2CC=CCC2C1=O)c1cccc(Cl)c1` (stereo unspecified), the inhibition is -3.62%.

Regarding `C=CCOc1ccc(/C=N/n2cncn2)cc1OC`, the inhibition is 1.3%.

With `CCOc1ccc(NC(=O)CCC(=O)n2nc(C)cc2C)cc1`, the inhibition was 8.67%.

As for `CCOC(=O)N1CCN(S(=O)(=O)c2cc3c(cc2C)NC(=O)CO3)CC1`, the inhibition was 1.1%.

In the case of `O=C(NCC(F)(F)F)Nc1nnc(C(F)(F)F)s1`, the inhibition is 2.4%.

`O=c1c(F)cn(C2CCCO2)c(=O)n1Cc1ccccc1Cl` (stereo unspecified): the inhibition was -1.02%.

`COc1ccc(NC2CC(=O)N(C)C2=O)cc1` (stereo unspecified): the inhibition is -3.47%.

For `CCCCOC(=O)c1[nH]c(C)c(C(=O)OC)c1C`, the inhibition is 4.33%.

Regarding `CCCOc1ccc(C2C(C(=O)c3ccc(C)o3)=C(O)C(=O)N2CCCn2ccnc2)cc1` (stereo unspecified), the inhibition was 2.38%.

As to `Cc1nnc(N(Cc2ccco2)C(=O)c2ccno2)s1`, the inhibition was -4.93%.

Take `CCCCOC(=O)Nc1nccs1`: the inhibition is 2.38%.

As for `O=c1[nH]c(=O)n(Cc2ccco2)c2c1C(C(F)(F)F)(C(F)(F)F)N=C(c1ccco1)N2`, the inhibition is 3.15%.

Consider `CCOc1ccccc1C1NC(=O)NC(C)=C1C(=O)OCc1ccco1` (stereo unspecified), for which the inhibition was 2.19%.

As for `O=C1N=C(N2CCOCC2)CS1`, the inhibition is 3.2%.

On to `CC(C)c1nc(-c2ccccn2)no1`, for which the inhibition was -4.78%.

Regarding `N#CCSc1nc2ccccc2c(=O)n1-c1ccccc1`, the inhibition was 5.09%.

Regarding `O=C(CCSc1ccccc1)NCCSc1ccccn1`, the inhibition was 5.87%.

`COc1cccc(N2CCN(C(=O)C3CCCN(S(=O)(=O)c4cnc[nH]4)C3)CC2)c1` (stereo unspecified): the inhibition is -4.17%.

Consider `Cc1cc(NC(=O)CCC(=O)N(c2ccccc2)C(C(=O)NC2CCCC2)c2ccncc2)no1` (stereo unspecified), for which the inhibition was 0.19%.

Regarding `Fc1ccc(Br)cc1/C=N/n1cnnc1`, the inhibition was 3.66%.

On to `Cc1cccc(N2CCN(C(=O)C3CCN(S(=O)(=O)c4cnc[nH]4)CC3)CC2)c1C`, for which the inhibition is 44.5% (active).

With `O=C(C1=C(O)C(=O)N(Cc2ccccc2)C1c1cccnc1)c1ccco1` (stereo unspecified), the inhibition is -2.37%.

In the case of `O=c1oc2c(CN3CCCCC3)c(O)ccc2c2c1CCCCC2`, the inhibition was -33.1%.

`Cc1cc(NC(=O)Nc2ccccc2)n(-c2ccccc2)n1`: the inhibition was 0.02%.

`O=S(=O)(NCCOc1cccc2cccnc12)c1ccc(F)cc1`: the inhibition was -0.09%.

For the compound `COc1ccc(C2CC(c3ccccc3)Nc3ncnn32)cc1` (stereo unspecified), the inhibition was 7.13%.

As to `COCc1cc(C)nc(Nc2cc(C)ccc2C)c1C#N`, the inhibition was 4.86%.

Take `COc1ccc(C)c(Cn2c(-c3nonc3N)nc3ccccc32)c1`: the inhibition is 45.2% (active).

With `COc1ccc(-c2cc(C(=O)NC(C(=O)O)C(C)C)c(C)o2)cc1OC` (stereo unspecified), the inhibition is 5.71%.

For the compound `Cc1ccccc1C(OCC(O)CN1CCCCC1CCO)c1ccccc1` (stereo unspecified), the inhibition was 2.98%.

As for `COc1ccc2c(c1)C(C)=CC(C)(C)N2C(=O)CNCc1ccc2c(c1)OCO2`, the inhibition was 0.73%.

For `CCOc1ccccc1C(=O)NCc1ccco1`, the inhibition was -3.58%.

Regarding `O=C(Nc1ccccc1)c1cccnc1Nc1ccccc1`, the inhibition was -3.06%.

On to `CC1=C2C(=O)OC(c3ccoc3)C2(C)CCC1` (stereo unspecified), for which the inhibition is 0.12%.

Consider `CCCCNc1nc2c(c(=O)n(C)c(=O)n2C)n1Cc1cccc(OC)c1`, for which the inhibition was 0.69%.

As for `CCOC(=O)N1CCC(NC(=O)CCc2cn(C)c3ccccc23)CC1`, the inhibition is -2.17%.

Take `COc1ccc(Cc2nnnn2CC(=O)O)cc1`: the inhibition is -2.08%.

Turning to `CC(C)OC(=O)C(C#N)c1nc2ccccc2nc1N1CCN(Cc2ccc3c(c2)OCO3)CC1` (stereo unspecified), the inhibition is 0.39%.

`Cc1ccc(CC2CC(=O)N(c3ccc4c(c3)OCCO4)C2=O)cc1` (stereo unspecified): the inhibition is 3.98%.

As for `CCCCC(=O)Nc1ccc(C(=O)NCCCn2ccnc2)cc1`, the inhibition is -0.94%.

As for `CCCC(=O)N1CCc2[nH]c3ccccc3c2C1`, the inhibition was 0.39%.

As to `CCCCC(CCC(=O)Nc1ccc(C(=O)OCC)cc1)C(=O)O` (stereo unspecified), the inhibition was -0.09%.

Consider `CSc1nsc(SC)c1NC(=O)OC1CCCCC1`, for which the inhibition was 2.76%.

Regarding `CC(C)c1nc(N2CCOCC2)c(C#N)c2c1COC(C)(C)C2`, the inhibition is 1.28%.

Turning to `CSc1ncccc1C(=O)OCC(=O)N1CCOCC1`, the inhibition was 4.46%.

`COc1ccccc1NC(=O)CSc1nnc(Cc2cccn2C)n1-c1ccc(F)cc1`: the inhibition is 2.97%.

`CCn1c(COc2ccccc2)nnc1SCC(=O)Nc1ccc2c(c1)OCCO2`: the inhibition was 1.14%.

For the compound `CCOC(=O)c1[nH]c2ccccc2c1N=C(C)N(CC)CC`, the inhibition was -1.09%.

Turning to `CCOC(=O)CCc1c(C)c2ccc(OCc3nn[nH]n3)c(C)c2oc1=O`, the inhibition is 1.69%.

With `COc1ccc(CCNC(=O)CSc2nnc(-c3cccc(F)c3)o2)cc1OC`, the inhibition is 1.18%.

For `O=C(OCC(O)C(O)COC(=O)c1ccccc1)c1ccccc1` (stereo unspecified), the inhibition was 0.46%.

For `CC1(C)C/C(=C(/C#N)C(N)=O)CCO1`, the inhibition was 9.43%.

As for `CCOC(=O)CCc1c(C)c(C#N)c2[nH]c3ccccc3n2c1=O`, the inhibition is 2.21%.

In the case of `Cc1ccc(NC(=O)CN(C)S(=O)(=O)c2cnc[nH]2)cc1C`, the inhibition was 3.83%.

Regarding `CC(CCc1ccccc1)NC(=O)c1ccc(Br)o1` (stereo unspecified), the inhibition is -4.56%.

In the case of `O=C(c1cccc(C(=O)N2CCc3ccccc32)n1)N1CCc2ccccc21`, the inhibition was 3.59%.

As for `CC(=O)Nc1nonc1-c1nc2ccccc2n1Cc1ccccn1`, the inhibition is -4.81%.

The record behind these values is PubChem BioAssay AID453 (PCMD, 2006).
